# Measurements from PubChem BioAssay AID430 (Sanford-Burnham Center for Chemical Genomics, 2006).
# Hit rate of the full screen: of about 63,000 compounds, about 1,100 (1.7%) were called active. The sample as a whole holds a higher share of actives than the screen did. Potency and affinity values are given separately. A number with no mark means an inactive call. No stated cut-off is given here; in the data, active means cytotoxicity above about 50%; inactive means the rest.
# Experiment: HPDE-C7 pancreatic duct cell viability loss – fluorescence, HTS (AID 430);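 further: cells exposed to compound for 48 hours before viability readout; 0% = vehicle and 100% = reference cytotoxic drug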
# Conditions: HPDE-C7 pancreatic duct cells viability, at 10 µM, hits give high values
row,Structure (SMILES),cytotoxicity
1,CNS(=O)(=O)c1ccc(Oc2ccc(S(=O)(=O)NC)cc2)cc1,5%
2,CCCC(=O)Nc1nc2ccc3nc(C)sc3c2s1,9.8%
3,O=C(c1ccc(F)cc1)c1ccc(N2CCCC2)cc1,-17.7%
4,O=C(Cn1cccc1)Nc1ccc(OC(F)(F)F)cc1,-1.8%
5,COc1ccc(NC(=O)c2cccc(-n3cnnn3)c2)cc1,-1.7%
6,Cn1cc(C(=O)NC2CCCCCC2)c(=O)c2cc(S(=O)(=O)N3CCCC3)ccc21,-2.6%
7,CN(C)c1ccc(-c2nn3c(-c4ccc(Cl)cc4)nnc3s2)cc1,-15.9%
8,COC(=O)c1ccc(C(=O)OC)c(NC(=O)c2cnc3n(c2=O)CCS3)c1,-7.2%
9,C=CCn1c(N)c(C(=O)NCc2ccco2)sc1=S,2.4%
10,O=C1c2[nH]nc(-c3ccccc3O)c2C(c2ccccc2)N1Cc1ccco1 (stereo unspecified),21.9%
11,CCOC(=O)C(C)Sc1nc2ccccc2c(=O)n1CC (stereo unspecified),-15.7%
12,c1csc(-c2csc(-c3cccs3)n2)c1,-4.7%
13,Cn1c(O)c(C=NC(CC(N)=O)C(=O)O)c(=O)n(C)c1=O (stereo unspecified),-3.1%
14,CC1CCN(S(=O)(=O)c2ccc3[nH]c(=O)c(=O)[nH]c3c2)CC1,-9%
15,COc1cc2nc(SCC(=O)NCc3ccco3)n(Cc3ccc(Cl)cc3)c(=O)c2cc1OC,50.9% (active)
16,COc1ccccc1-n1cnc2cc(NCc3ccco3)ccc21,63.6% (active)
17,COC(=O)c1c(N)sc(C(C)=O)c1C,-7.8%
18,Cc1nc(N)sc1-c1csc(Nc2ccccc2)n1,36.2%
19,Cc1nc(Sc2nnnn2-c2ccccc2)c(C#N)c(C)c1C,-11.7%
20,Cc1c(C(=O)OC2CCC(C)CC2)[nH]c2c1C(=O)CCC2 (stereo unspecified),-8.8%
21,Cc1ccccc1Cc1c(C)nc2nc(SCC(=O)NCc3ccco3)nn2c1C,12%

row,Structure (SMILES),cytotoxicity
1,COc1ccc(C(C#N)N2CCCCCC2)cc1OC (stereo unspecified),2.4%
2,CC1(N2CCOCC2)CC2(O)C(=[N+]1[O-])CCc1nonc12 (stereo unspecified),12.8%
3,COC(=O)c1ccc(OC(=O)c2ccco2)cc1,-14.5%
4,Cc1ccc(S(=O)(=O)c2c(C)nn(C(C)(C)C)c2OC(=O)c2cccs2)cc1,-6.5%
5,Clc1ccccc1Cn1nnc2c(N3CCCC3)ncnc21,5%
6,COc1cccc2sc(Nc3nnc(-c4cccs4)o3)nc12,65.3% (active)
7,N#Cc1ccc(CSc2nnc(-c3cnccn3)o2)cc1,-3%
8,COc1cccc2sc(NC(=O)c3ccc(S(=O)(=O)N4CCOCC4)cc3)nc12,2.8%
9,COc1ccc(C(C#N)Nc2ccccc2OC)cc1 (stereo unspecified),-4.6%
10,O=C(Nc1ccc(Cl)cc1)N1CCN(c2ccc3nnc(-c4ccc(F)cc4)n3n2)CC1,69.6% (active)
11,COc1ccc(C2C(C(=O)NCCN3CCOCC3)c3ccccc3C(=O)N2C)cc1OC (stereo unspecified),-4.3%
12,COc1ccc(-c2noc(CCC(=O)N3CCN(Cc4ccccc4)CC3)n2)cc1,-6.2%
13,O=c1[nH]c2ccc(Cl)cc2c(-c2ccccc2)c1N1CCOCC1,0.9%
14,C=CCn1cnc2c(c1=O)c1nc3ccccc3nc1n2-c1ccccc1,1.4%
15,CCOC(=O)c1sc(NC(C)=O)c(C(=O)OCC)c1C,4.3%
16,CN(CC(=O)Nc1ccc(C#N)cc1)Cc1ccc(Cl)cc1,6.1%
17,O=C(NCC(=O)N(c1ccc2c(c1)OCO2)C(C(=O)NC1CCCC1)c1ccncc1)c1ccco1 (stereo unspecified),-5.8%
18,CCOC(=O)c1ccc2c(c1)nc(SCc1cn3ccsc3n1)n2CC,19.7%
19,Cc1nc(NC(=O)c2ccccc2)sc1-c1csc(NCc2ccco2)n1,63.4% (active)
20,COc1cc(C2Nc3cccc4cccc(c34)N2)cc(OC)c1OC(C)=O,72.1% (active)
21,Clc1ccc(-n2nnnc2Sc2ncnc3sccc23)cc1,4.6%

row,Structure (SMILES),cytotoxicity
1,CCCCCCSC1=C(C#N)C(c2ccc(C)o2)CC(=O)N1 (stereo unspecified),-8%
2,O=C(NC1CCCC1)c1sc(=S)n2c1[nH]c(=O)c1ccccc12,79.4% (active)
3,CN1Cc2c(N3CCOCC3)nc(SCc3ccccc3)c(C#N)c2CC1(C)C,51.3% (active)
4,CCn1c(SCC(=O)N(Cc2ccccc2)C2CCS(=O)(=O)C2)nc2ccccc2c1=O (stereo unspecified),-7.3%
5,O=C(CSc1ccc2c(c1)OCCO2)NCCN1C(=O)CSC1=O,3.6%
6,Cc1ccc(S(=O)(=O)C(C#N)c2nc3ccccc3nc2N2CCCC2)cc1C (stereo unspecified),53.9% (active)
7,CN(Cc1ccccc1)C(=O)CSc1nnc(-c2ccco2)n1-c1ccccc1,-10.3%
8,Cc1[nH]n2c(=O)cc(C(C)C)nc2c1-c1ccccc1,12.7%
9,O=C(c1ccc(COc2ccccc2Cl)o1)N1CCN(Cc2ccc3c(c2)OCO3)CC1,87.5% (active)
10,Cc1cc2nc(NC3=NCN(Cc4ccc5c(c4)OCO5)CN3)nc(C)c2cc1C,93.4% (active)
11,COc1ccccc1-c1cc(C(F)(F)F)nc(N2CCN(c3ccccc3)CC2)n1,29.8%
12,CCOC(=O)C1CCN(C(=O)c2ccc(SC)cc2OC)CC1,-4.9%
13,N=c1c2c(n(Cc3ccc(F)cc3)c3c1CCC3)CCC2,29.3%
14,Cc1cc(Cl)ccc1N=Cc1c(O)n(C)c(=O)n(C)c1=O,-4.4%
15,Cc1cc(C)cc(N2CCCn3c2nc2c3c(=O)n(CCN3CCOCC3)c(=O)n2C)c1,-6.7%
16,Cc1ccc(C(=O)Nc2ncc(Cc3ccc(F)cc3)s2)o1,57.5% (active)
17,O=C(Nc1ccc2oc(=O)ccc2c1)c1cccnc1,3%
18,Cc1nc(NC(=O)CSc2nc3cccnc3n2C2CCCCC2)sc1C,9.2%
19,O=C(O)CSc1ncn[nH]1,1%
